Among the test systems are NCI-H23 lung; NCI-H226 lung; NCI-H322M lung; HOP-62 NSCLC; NCI-H460 lung; HOP-92 NSCLC; NCI-H522 lung; A549/ATCC NSCLC; 786-0 renal; COLO 205 colon.
What all share (test): NCI-60 one-dose screen, 48 h (100 = growth as untreated, 0 = no growth, -100 = all killed)
Common to all, as to conditions: 10 µM unless noted

Where “and” joins values, the source holds several entries; their conditions need not be identical. Equal entries are not always repeated. This is part of a sample that, as a whole, favours compounds with a hit. Of some 83,000 tested, about 20% had one in any assay.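 A percent growth of 40 corresponds to 60% growth inhibition; 0 means no net growth; -100 means all cells died. Active threshold: below 10.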 A number with no mark means an inactive call. Calls of active or inactive are those of the source.

In PubChem BioAssay (NCI) one finds growth data, which are given here for 11 molecules.

Consider `Cc1nn(-c2ccccc2)c2ncn(CC(=O)N/N=C/c3ccccc3O)c(=O)c12`, for which the growth in the assay with NCI-H23 lung is 40.7%; with NCI-H226 lung, 47.6%; in the assay on NCI-H322M lung, 39.1%; in the assay with HOP-62 NSCLC it was 27.4%; in the assay with NCI-H460 lung it was 17.7%; in the assay on HOP-92 NSCLC, 55.8%. Also, the growth in the assay on NCI-H522 lung is 21%; in the assay on A549/ATCC NSCLC, 38.9%; in the assay with 786-0 renal it was 37.2%; in the assay with COLO 205 colon it was 10.3%.
In the case of `CC1(C)CC(=O)C2=C(C1)OC(N)=C(c1nc3ccccc3[nH]1)C2c1ccc(Cl)cc1` (stereo not given), the growth in the assay with NCI-H23 lung is 46.5% and 106%; with NCI-H226 lung, 65.7% and 123%; with NCI-H322M lung it was 51.3% and 101%; with HOP-62 NSCLC, 87% and 116%; with NCI-H460 lung, 57% and 112%; with HOP-92 NSCLC it was 54.8% and 119%. Besides, the growth is 55% and 111% in the assay on NCI-H522 lung; 64.6% and 115% in the assay with A549/ATCC NSCLC; 62.1% and 102% in the assay with 786-0 renal; 78.8% and 121% in the assay on COLO 205 colon.
As to `Cn1cc(-c2cc(N)n3nc(-c4c[nH]c5ccccc45)cc3n2)c2cc(Br)ccc21`, the growth with NCI-H23 lung was -75.2% (active); with NCI-H226 lung, -11.9% (active); in the assay with NCI-H322M lung, -37.2% (active); with HOP-62 NSCLC it was -76.9% (active); with NCI-H460 lung it was -59% (active); in the assay with HOP-92 NSCLC, -74.5% (active). Further, the growth in the assay with NCI-H522 lung was -74.7% (active); in the assay on A549/ATCC NSCLC, -50% (active); in the assay on 786-0 renal, -73.7% (active); in the assay with COLO 205 colon, -90.1% (active).
Turning to `CCOC(=O)/C(F)=C/C1CC1CCc1ccc(OCC)cc1` (stereo not given), the growth in the assay with NCI-H23 lung is 87.3%; with NCI-H226 lung, 86.8%; in the assay on NCI-H322M lung, 82.5%; with HOP-62 NSCLC, 124%; with NCI-H460 lung it was 59.2%; in the assay on HOP-92 NSCLC, 91.7%. For the same molecule, the growth is 97.5% with NCI-H522 lung, 50.5% in the assay on A549/ATCC NSCLC, 105% in the assay on 786-0 renal and 41.8% in the assay with COLO 205 colon.
With `Cc1cccc(C)c1Nc1nnc(-c2c[nH]c3ccccc23)o1`, the growth in the assay with NCI-H23 lung is 88.8%; in the assay on NCI-H226 lung it was 78.9%; in the assay with NCI-H322M lung, 98%; with HOP-62 NSCLC, 83.1%; in the assay with NCI-H460 lung, 99.7%; in the assay with HOP-92 NSCLC, 89.9%. Moreover, the growth in the assay with NCI-H522 lung was 89.4%; with A549/ATCC NSCLC, 98.1%; in the assay with 786-0 renal it was 105%; in the assay on COLO 205 colon, 110%.
Take `Clc1ccccc1Nc1nnc(-c2c[nH]c3ccccc23)o1`: the growth in the assay on NCI-H23 lung is 22.2%; in the assay with NCI-H226 lung, 43.9%; with NCI-H322M lung, 47.1%; in the assay with HOP-62 NSCLC, 27.2%; in the assay with NCI-H460 lung, 16%; with HOP-92 NSCLC, 43.9%. Moreover, the growth in the assay with NCI-H522 lung was -25.1% (active); in the assay with A549/ATCC NSCLC, 22.1%; with 786-0 renal it was 36%; in the assay with COLO 205 colon, -33.6% (active).
As to `O=CNc1ccc(-n2cnc3cc(-c4ccc(O)cc4)ccc32)cc1`, the growth with NCI-H23 lung is 86.5%; in the assay with NCI-H226 lung, 83.5%; in the assay on NCI-H322M lung it was 91.1%; with HOP-62 NSCLC, 85.6%; in the assay on NCI-H460 lung, 87.4%; with HOP-92 NSCLC, 96.5%. The growth was 82.1% in the assay on NCI-H522 lung, 86.9% in the assay with A549/ATCC NSCLC, 101% in the assay with 786-0 renal and 136% with COLO 205 colon.
With `Nc1ccc(-c2ccc3ncnc(N4CCc5cc(F)c(Cl)cc54)c3c2)cn1`, the growth is 29.4% in the assay with NCI-H23 lung; 18.4% in the assay on NCI-H226 lung; -2.2% (active) in the assay with NCI-H322M lung; 37.5% in the assay with HOP-62 NSCLC; 25.6% in the assay on NCI-H460 lung; 1.25% (active) in the assay on HOP-92 NSCLC. Moreover, the growth in the assay on NCI-H522 lung was 15.4%; in the assay with A549/ATCC NSCLC, 14.2%; in the assay on 786-0 renal, -69.8% (active); with COLO 205 colon, 50%.
With `O=C(NNC(=S)NC(=O)c1ccccc1)c1ccc(OCc2nc3ccc(Cl)cc3[nH]2)cc1`, the growth in the assay with NCI-H23 lung was -71.3% (active); in the assay on NCI-H226 lung it was -43.9% (active); in the assay on NCI-H322M lung, -41.5% (active); in the assay on HOP-62 NSCLC, -64.3% (active); in the assay on NCI-H460 lung, 11.6%; in the assay on HOP-92 NSCLC it was -10.8% (active). The growth was 1.39% (active) in the assay on NCI-H522 lung, -29.2% (active) in the assay with A549/ATCC NSCLC, 0.779% (active) in the assay on 786-0 renal and -22.5% (active) in the assay on COLO 205 colon.
For `CCOc1ccc(-c2cc(-c3cc(C(C)C)c(O)cc3C)nn2-c2ccc(S(N)(=O)=O)cc2)cc1`, the growth was 27.6% with NCI-H23 lung; 67.4% in the assay on NCI-H226 lung; 66.6% in the assay with NCI-H322M lung; 65.4% with HOP-62 NSCLC; 23.9% in the assay on NCI-H460 lung; 47.4% with HOP-92 NSCLC. The growth in the assay with NCI-H522 lung was 1.3% (active); in the assay with A549/ATCC NSCLC, 32%; in the assay with 786-0 renal, 37.1%; in the assay with COLO 205 colon, 131%.
Regarding `CC(C)C[C@H](NC(=O)[C@@H]1CCCCCCCCCCC(=O)N[C@@H](CC(=O)N2CCC[C@@H]2C2CCCC2)C(=O)N1)B(O)O`, the growth with NCI-H23 lung is -83.3% (active); in the assay on NCI-H226 lung it was -33.3% (active); in the assay on NCI-H322M lung, -59.8% (active); in the assay with HOP-62 NSCLC it was -14.7% (active); with NCI-H460 lung it was 0.61% (active); with HOP-92 NSCLC, -63.2% (active). The growth with NCI-H522 lung was -49.1% (active); in the assay on A549/ATCC NSCLC it was 1.48% (active); with 786-0 renal it was -43.8% (active); with COLO 205 colon, -64.6% (active).
